Reference: PubChem BioAssay (NCATS)
Results filed as inconclusive are left out. Values without a mark were called inactive. Active and inactive are the calls of the source. Calls follow the shape of the dose curve; as a rule, active = well fitted inhibition curve with a large enough effect; inconclusive = small, poorly fitted or top-dose-only effect; inactive = flat fitted curve, though single readings scatter.

experiment: P-glycoprotein substrates identified in KB-8-5-11 adenocarcinoma cell line, qHTS therapeutic library screen (AID 1346987); details: KB-8-5-11 (P-gp overexpressing) viability, CellTiter-Glo, 72 h; series mostly up to 44.5 µM; activity change, negative = cytotoxicity: at the top concentration; also: nearly all actives have a fitted effect of over 65% in size
In short: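 Compounds are pinned in dose-response onto KB-8-5-11 cells (500 cells/well, colchicine-free medium) and left 72 h at 37 degree C. CellTiter-Glo luminescence then yields AC50 values.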
% is scaled to controls: 0 for no effect and ±100 for the full control effect.

| Compound | outcome | activity change, negative = cytotoxicity |
| --- | --- | --- |
| O=C(/C=C/c1ccc(O)cc1)O[C@@H]1C[C@@](O)(C(=O)O)C[C@@H](O)[C@@H]1O | inactive | – |
| C=CCc1cc(OC)c(OC(C)C(O)c2ccc(O)c(OC)c2)c(OC)c1 (stereo unspecified) | – | -11.9% |
| C=CC1(C)CC=C2C(CCC3C(C)(C(=O)O)CCCC23C)C1 (stereo unspecified) | inactive | – |
| CC(CCc1ccc(O)cc1)O[C@@H]1O[C@H](CO[C@@H]2OC(CO)[C@H](O)[C@H]2O)[C@@H](O)[C@H](O)[C@H]1O (stereo partly specified) | inactive [at 17.3 µM] | – |
| CC(C)CC[C@@H](O)[C@](C)(O)[C@H]1CC[C@@]2(O)C3=CC(=O)[C@@H]4C[C@@H](O)[C@@H](O)C[C@]4(C)[C@H]3CC[C@]12C | inactive | – |
| C[C@]1(OC(=O)/C=C/c2ccccc2)C[C@@H](O)[C@]2(O)C=CO[C@@H](O[C@@H]3O[C@H](CO)[C@@H](O)[C@H](O)[C@H]3O)[C@@H]21 | – | 5.57% [at 17.3 µM] |
| C[C@]12CC[C@@H]3c4ccc(O)cc4CC[C@H]3[C@@H]1C[C@@H](O[C@@H]1O[C@H](C(=O)O)[C@@H](O)[C@H](O)[C@H]1O)[C@@H]2O | – | -0.407% |
| Cc1onc(-c2ccccc2Cl)c1C(=O)N(C)c1ccc(Cl)cc1 | – | -5.46% |
| COc1ccc(OC2OC(CO[C@@H]3O[C@@H](C)[C@H](O)[C@@H](O)[C@H]3O)C(O)C(O)C2O)cc1OC (stereo partly specified) | – | 8.07% [at 17.3 µM] |
| CC1(C)CC[C@]2(C(=O)O)CC[C@]3(C)C(=CCC4[C@@]5(C)C[C@@H](O)[C@H](O)[C@@](C)(CO)C5CC[C@]43C)C2C1 (stereo partly specified) | – | 0.917% [at 17.3 µM] |
| CC(=O)O[C@H]1C[C@@H](O)C(C)(C)C2C[C@@H](OC(C)=O)[C@@]3(C)C4=CCC(C(CO)CC(O)C5OC5(C)C)[C@]4(C)CCC3[C@]21C (stereo partly specified) | – | 9.46% [at 17.3 µM] |
